13 compounds from PubChem BioAssay AID2061304 (National Center for Advancing Translational Sciences (NCATS), 2025) can be followed below.

Records with an inconclusive call do not appear. Active and inactive are the calls of the source. Calls follow the shape of the dose curve; as a rule, active = well fitted inhibition curve with a large enough effect; inconclusive = small, poorly fitted or top-dose-only effect; inactive = flat fitted curve, though single readings scatter. Square brackets hold non-standard residues; d marks the D form. Peptide text beside a SMILES is read from it. Dolaproine = CO[C@@H]([C@@H]1CCCN1)[C@@H](C)C(=O)O; Dil = CC[C@H](C)[C@H](NC)[C@@H](CC(=O)O)OC; NMeV = CN[C@H](C(=O)O)C(C)C

A short description of the assay: Identification of antibody-drug conjugate (ADC) payloads which are substrates of ATP-binding cassette drug efflux transporters: ABCB1-HeLa-KB-8-5-11 cell line. Particulars: KB-8-5-11 (P-gp overexpressing HeLa) viability, CellTiter-Glo, 48 h; series mostly up to 31.4 µM. From the text: Antibody-drug conjugates (ADCs) feature an antibody recognizing a specific protein joined to a potent toxic payload. Numerous antibody-drug conjugates have received FDA approval; however, clinical resistance arises. Resistance mechanisms include decreased expression or mutation of the antibody target, impaired payload release, or increased expression of ATP-binding cassette (ABC) efflux transporters associated with multidrug resistance. We therefore sought to characterize the interaction of ABC multidrug transporters with ADC payloads. We performed a high-throughput screen with 27 common ADC payloads using cells lines expressing ABC transporters P-glycoprotein (P-gp, encoded by ABCB1) or ABCG2 (encoded by ABCG2). Confirmatory assays were also performed using cells transfected to express P-gp, ABCG2, or MRP1 (encoded by ABCC1). Several commonly used ADC payloads were substrates of P-gp, including calicheamicin gamma1, monomethyl auristatin E, DM1, and DM4. All the pyrrolobenzodiazepines tested - SJG136, SGD-1882, SG2057, and SG3199 - were substrates of P-gp, ABCG2, and MRP1. […] These findings highlight the risk of transporter-mediated resistance with certain ADC payloads and underscore the importance of selecting payloads that evade ABC transporter recognition in future ADC development.
HEK-293 cells were transfected with empty vector (pcDNA) or vector containing the human ABCB1 (MDR-19), ABCG2 (R-5), or ABCC1 gene (MRP1) and were maintained in EMEM with 2 mg/mL G418 added to maintain transporter expression. The HeLa derivative KB-3-1 and the P-gp overexpressing KB-8-5-11 subline were maintained in DMEM; KB-8-5-11 additionally received 100 ng/mL colchicine. H460 parental cells were obtained from the Division of Cancer Treatment and Diagnosis Tumor Repository, National Cancer Institute at Frederick, MD and were cultured in RPMI. The ABCG2 expressing subline H460 MX20 was generated by selecting H460 cells in 20 nM mitoxantrone. Media in all cases was supplemented with 10% FBS and 1% penicillin-streptomycin. We explored 27 common ADC payloads, in two orthogonal, paired cell line sets-a drug selected and transfected set for each transporter--to identify substrates of the ABC transporters P-gp and ABCG2. Compounds were sourced from Levena Biopharma (San Diego, CA), Selleck Chem (Houston, TX), ChemieTek (Indianapolis, IN), or Microsource Discovery Systems (Gaylordsville, CT). Screening was performed as previously described. Briefly, cells were plated at a density of 500 cells/well in 1536 well plates with compounds added using a 1536-head pin tool (Kalypsys, San Diego CA). Cells were incubated with cytotoxic drugs and processed with CellTiter Glo reagent (Promega, Madison, WI) to determine viability after 48 hours. P-gp substrates were identified by comparing compound activity between paired sets of low-expressing (sensitive) and over-expressing (resistant) cell lines.
In general terms: In ATP-based viability assays light output follows the ATP content of the culture.
Regarding `COc1cccc2c1C(=O)c1c(O)c3c(c(O)c1C2=O)C[C@@](O)(C(=O)CO)C[C@@H]3O[C@H]1C[C@H]2[C@H](O[C@@H]3[C@@H](OC)OCCN32)[C@H](C)O1`, the Potency was 0.2 nM (active).
The value for `COc1ccc(C2=CN3C(=O)c4cc(OC)c(OCCCOc5cc6c(cc5OC)C(=O)N5C=C(c7ccc(N)cc7)C[C@@H]5C=N6)cc4N=C[C@H]3C2)cc1` was “inactive”; that for `CC[C@H](C)[C@@H]([C@H](N)CC(=O)N1CCC[C@H]1[C@H](OC)[C@@H](C)C(=O)N[C@@H](Cc1ccccc1)c1nccs1)N(C)C(=O)[C@@H](NC(=O)[C@@H](NC)C(C)C)C(C)C` was 1.9 nM (active).
`COC(=O)c1cc2c3c(cc(O)c2[nH]1)N(C(=O)c1cc2cc(OC)c(OC)c(OC)c2[nH]1)CC3CCl` (stereo not drawn): the Potency was 0.6 nM (active).
The result for `CC[C@]1(O)CC2CN(CCc3c([nH]c4ccccc34)[C@@](C(=O)OC)(c3cc4c(cc3OC)N(C)[C@H]3[C@@](O)(C(=O)OC)[C@H](OC(C)=O)[C@]5(CC)C=CCN6CC[C@]43[C@@H]65)C2)C1` (stereo partly drawn) reads 298 nM (active).
On to `COc1cccc2c1C(=O)c1c(O)c3c(c(O)c1C2=O)C[C@@](O)(C(=O)CO)C[C@@H]3O[C@H]1C[C@H](N)[C@H](O)[C@H](C)O1`, for which the Potency is 16700 nM (active).
The result for `CN(C)CCOc1ccc2[nH]c(C(=O)N3C[C@@H](CCl)c4c3cc(O)c3ccccc43)cc2c1` reads 0.7 nM (active).
The value for `CCN[C@H]1CO[C@@H](O[C@H]2[C@H](O[C@H]3C#C/C=C\C#C[C@]4(O)CC(=O)C(NC(=O)OC)=C3/C4=C\CSSSC)O[C@H](C)[C@@H](NO[C@H]3C[C@H](O)[C@H](SC(=O)c4c(C)c(I)c(O[C@@H]5O[C@@H](C)[C@H](O)[C@@H](OC)[C@H]5O)c(OC)c4OC)[C@@H](C)O3)[C@@H]2O)C[C@@H]1OC` was 420 nM (active); that for `COc1cc2cc(c1Cl)N(C)C(=O)C[C@H](O)[C@]1(C)O[C@H]1[C@H](C)C1C[C@@](O)(NC(=O)O1)[C@H](OC)/C=C/C=C(\C)C2` was 13300 nM (active); that for `CC(C)(C)OC(=O)Nc1ccc2[nH]c(C(=O)N3C[C@@H](CCl)c4c3cc(O)c3ccccc43)cc2c1` was 9.4 nM (active).
As for `CC[C@H](C)[C@@H]([C@H](N)CC(=O)N1CCC[C@H]1[C@H](OC)[C@@H](C)C(=O)N[C@@H](Cc1ccccc1)c1nccs1)N(C)C(=O)[C@@H](NC(=O)[C@H](C(C)C)N(C)C)C(C)C`, the Potency is 6.7 nM (active).
Take `CCc1c2c(nc3ccc(O)cc13)-c1cc3c(c(=O)n1C2)COC(=O)[C@]3(O)CC`: the Potency was 1330 nM (active).
The result for `CC[C@H](C)[C@@H]([C@@H](CC(=O)N1CCC[C@H]1[C@H](OC)[C@@H](C)C(=O)N[C@@H](Cc1ccccc1)C(=O)O)OC)N(C)C(=O)[C@@H](NC(=O)[C@@H](NC)C(C)C)C(C)C` (H-[NMeV]V[Dil][Dolaproine]F-OH) reads 265 nM (active).
